Experimental data reported in PubChem BioAssay (NCI).
The panel holds about 83,000 compounds, 20% with a hit somewhere; the sample as a whole holds those more often.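 The endpoint reported here, percent growth, reads 100 for growth as untreated, 0 for no net growth and -100 for all cells dead.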 A number with no mark means an inactive call. Active and inactive are the calls of the source. How the source made its calls: active means growth percent below 10; inactive means the rest.

Columns and labels:
Assay in all cases: NCI-60 one-dose screen, 48 h (100 = growth as untreated, 0 = no growth, -100 = all killed)
Conditions in all cases: 10 µM unless noted
NCI-H23 lung = tested on: NCI-H23 lung
NCI-H226 lung = tested on: NCI-H226 lung
NCI-H322M lung = tested on: NCI-H322M lung
HOP-62 NSCLC = tested on: HOP-62 NSCLC
NCI-H460 lung = tested on: NCI-H460 lung
HOP-92 NSCLC = tested on: HOP-92 NSCLC
NCI-H522 lung = tested on: NCI-H522 lung
786-0 renal = tested on: 786-0 renal
COLO 205 colon = tested on: COLO 205 colon
DU-145 prostate = tested on: DU-145 prostate
K-562 leukemia = tested on: K-562 leukemia
MALME-3M melanoma = tested on: MALME-3M melanoma
MDA-MB-231 breast = tested on: MDA-MB-231 breast
RXF 393 renal = tested on: RXF 393 renal
SF-268 CNS = tested on: SF-268 CNS
SF-295 CNS = tested on: SF-295 CNS
SF-539 CNS = tested on: SF-539 CNS
UACC-257 melanoma = tested on: UACC-257 melanoma
M14 melanoma = tested on: M14 melanoma

CCOC(=O)[C@@H](C)C[C@H](Cc1ccccc1)NC(=O)c1csc([C@@H](C[C@H](C(C)C)N(C)C(=O)[C@H](CC)NC(=O)[C@H]2CCCCN2C)OC(C)=O)n1
growth (NCI-H23 lung): 28.4% | growth (NCI-H226 lung): 65.2% | growth (NCI-H322M lung): 43.1% | growth (HOP-62 NSCLC): 20.2% | growth (NCI-H460 lung): 6.53% (active) | growth (HOP-92 NSCLC): 41.5% | growth (NCI-H522 lung): -22.8% (active) | growth (786-0 renal): 8.33% (active) | growth (COLO 205 colon): -61.6% (active) | growth (DU-145 prostate): 5.21% (active) | growth (K-562 leukemia): 6.71% (active) | growth (MALME-3M melanoma): 71.7% | growth (MDA-MB-231 breast): 5.4% (active) | growth (RXF 393 renal): 28.8% | growth (SF-268 CNS): 29.1% | growth (SF-295 CNS): 1.53% (active) | growth (SF-539 CNS): -9.33% (active) | growth (UACC-257 melanoma): 39.1% | growth (M14 melanoma): -25.7% (active)

COC(=O)C12CC(NC(=O)c3csc([C@@H](C[C@H](C(C)C)N(C)C(=O)[C@@H](NC(=O)[C@H]4CCCCN4C)C4CC4)OC(C)=O)n3)(C1)C2
growth (NCI-H23 lung): 29.4% | growth (NCI-H226 lung): 14.6% | growth (NCI-H322M lung): 45% | growth (HOP-62 NSCLC): 6.31% (active) | growth (NCI-H460 lung): 7.21% (active) | growth (HOP-92 NSCLC): 18.7% | growth (NCI-H522 lung): -4.14% (active) | growth (786-0 renal): 24.5% | growth (COLO 205 colon): -64.5% (active) | growth (DU-145 prostate): 4.38% (active) | growth (K-562 leukemia): 7.65% (active) | growth (MALME-3M melanoma): 70% | growth (MDA-MB-231 breast): -0.474% (active) | growth (RXF 393 renal): 14.5% | growth (SF-268 CNS): 21.9% | growth (SF-295 CNS): 6.6% (active) | growth (SF-539 CNS): -28.5% (active) | growth (UACC-257 melanoma): 42.2% | growth (M14 melanoma): 14.8%

NC(=O)c1c(Br)n(C2OC(CO)C(O)C2O)c2ncnc(N)c12 (stereo not given)
growth (NCI-H23 lung): 9.8% (active) | growth (NCI-H226 lung): 54.1% | growth (NCI-H322M lung): 21.7% | growth (HOP-62 NSCLC): 12% | growth (NCI-H460 lung): 11.8% | growth (HOP-92 NSCLC): 3.71% (active) | growth (NCI-H522 lung): -18.7% (active) | growth (786-0 renal): 25.9% | growth (COLO 205 colon): -12.9% (active) | growth (DU-145 prostate): 1.13% (active) | growth (K-562 leukemia): 1.67% (active) | growth (MALME-3M melanoma): 13.2% | growth (MDA-MB-231 breast): 50.6% | growth (RXF 393 renal): -16.4% (active) | growth (SF-268 CNS): 20.1% | growth (SF-295 CNS): 38.9% | growth (SF-539 CNS): 13.7% | growth (UACC-257 melanoma): -0.624% (active) | growth (M14 melanoma): 2.28% (active)

C[S+]1C=Cc2ccccc2C1c1ccc(Cl)cc1 (stereo not given)
growth (NCI-H23 lung): 83.7% | growth (NCI-H226 lung): 85.1% | growth (NCI-H322M lung): 99.5% | growth (HOP-62 NSCLC): 126% | growth (NCI-H460 lung): 99.6% | growth (HOP-92 NSCLC): -54.5% (active) | growth (NCI-H522 lung): 18.9% | growth (786-0 renal): 111% | growth (COLO 205 colon): 114% | growth (DU-145 prostate): 99.8% | growth (K-562 leukemia): 78.8% | growth (MALME-3M melanoma): 103% | growth (MDA-MB-231 breast): 103% | growth (RXF 393 renal): 74.8% | growth (SF-268 CNS): 47.1% | growth (SF-295 CNS): 68% | growth (SF-539 CNS): 104% | growth (UACC-257 melanoma): 92.5% | growth (M14 melanoma): 83.6%

Clc1ccc(N2COOC3(OOC2)C2CC4CC(C2)CC3C4)cc1
growth (NCI-H23 lung): 22% | growth (NCI-H226 lung): 95.8% | growth (NCI-H322M lung): 76.4% | growth (HOP-62 NSCLC): 45.9% | growth (NCI-H460 lung): 61.5% | growth (HOP-92 NSCLC): -23.1% (active) | growth (NCI-H522 lung): -53.2% (active) | growth (786-0 renal): -4.34% (active) | growth (COLO 205 colon): 101% | growth (DU-145 prostate): 85% | growth (K-562 leukemia): 29.9% | growth (MALME-3M melanoma): 26.3% | growth (MDA-MB-231 breast): 82.9% | growth (RXF 393 renal): 101% | growth (SF-268 CNS): 58.1% | growth (SF-295 CNS): 70.6% | growth (SF-539 CNS): 23.5% | growth (UACC-257 melanoma): 85.8% | growth (M14 melanoma): 65.9%

C=CCc1cc2c(cc1OCC)OCO2
growth (NCI-H23 lung): 95.6% | growth (NCI-H226 lung): 99.3% | growth (NCI-H322M lung): 114% | growth (HOP-62 NSCLC): 64.7% | growth (NCI-H460 lung): 102% | growth (HOP-92 NSCLC): 81.1% | growth (NCI-H522 lung): 74.5% | growth (786-0 renal): 92.4% | growth (COLO 205 colon): 108% | growth (DU-145 prostate): 108% | growth (K-562 leukemia): 114% | growth (MALME-3M melanoma): 116% | growth (MDA-MB-231 breast): 110% | growth (SF-268 CNS): 94.8% | growth (SF-295 CNS): 93.6% | growth (SF-539 CNS): 99.1% | growth (UACC-257 melanoma): 105% | growth (M14 melanoma): 92.9%

CCC1(C)CC(CCNCc2ccccc2O)(c2ccc(C)cc2)CCO1 (stereo not given)
growth (NCI-H23 lung): 101% | growth (NCI-H226 lung): 107% | growth (NCI-H322M lung): 108% | growth (HOP-62 NSCLC): 108% | growth (NCI-H460 lung): 102% | growth (HOP-92 NSCLC): 105% | growth (NCI-H522 lung): 108% | growth (786-0 renal): 101% | growth (COLO 205 colon): 115% | growth (DU-145 prostate): 103% | growth (K-562 leukemia): 101% | growth (MALME-3M melanoma): 109% | growth (MDA-MB-231 breast): 106% | growth (RXF 393 renal): 111% | growth (SF-268 CNS): 105% | growth (SF-539 CNS): 99.1% | growth (UACC-257 melanoma): 107% | growth (M14 melanoma): 104%

C=CC1=C[C@@H]2[C@@H]3O[C@]4(CC[C@H](O4)[C@@H](C)C[C@@H](O)C3=O)C[C@H](O)C3=NCC[C@@]32CC1
growth (NCI-H23 lung): -34.6% (active) | growth (NCI-H226 lung): -29.2% (active) | growth (NCI-H322M lung): -23.4% (active) | growth (HOP-62 NSCLC): -20.3% (active) | growth (NCI-H460 lung): -28.9% (active) | growth (HOP-92 NSCLC): -22.3% (active) | growth (NCI-H522 lung): -33.5% (active) | growth (786-0 renal): -28.3% (active) | growth (COLO 205 colon): -25.6% (active) | growth (DU-145 prostate): -26.7% (active) | growth (K-562 leukemia): 5.48% (active) | growth (MALME-3M melanoma): -82.2% (active) | growth (MDA-MB-231 breast): -29.2% (active) | growth (RXF 393 renal): -67.3% (active) | growth (SF-268 CNS): -35.8% (active) | growth (SF-295 CNS): -35.9% (active) | growth (SF-539 CNS): -43.6% (active) | growth (UACC-257 melanoma): -31.5% (active) | growth (M14 melanoma): -79% (active)
